Hits are enriched below; roughly 3.5% of the tested compounds scored in any of these assays.
Tau fluor counter: counter-screen for tau fibril formation inhibitors; Potency, µM (series often up to 57.7 µM), inactives show at the highest dose activity change, negative = decrease; actives 0.93% (n = 280,000); tau K18 P301L Alexa594 fluorescence, heparin fibrillization; also: nearly all actives have a fitted effect of over 55% in size
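Human tau K18 P301L (15 uM unlabeled, 0.24 uM Alexa 594-labeled) in 100 mM sodium acetate pH 7 with 20 uM heparin, 6 hr at 37 C. ThT 30 uM added, 1 hr ambient; Alexa 594 FP and total fluorescence read at 555/632 nm.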
Tau fibril ThT: inhibitors of human tau fibril formation, thioflavin T binding | P10636 | recombinant tau K18 P301L (four-repeat tau fragment), heparin-induced fibrillization, ThT fluorescence | Potency, µM (titrated, usually from 57.4 µM), inactives show at the highest dose activity, negative = inhibition, usual class: inhibitors | actives 2.1% (n = 270,000); also: nearly all actives have a fitted effect of over 55% in size
Target sequence (P10636 561-689 P618L limits assumed): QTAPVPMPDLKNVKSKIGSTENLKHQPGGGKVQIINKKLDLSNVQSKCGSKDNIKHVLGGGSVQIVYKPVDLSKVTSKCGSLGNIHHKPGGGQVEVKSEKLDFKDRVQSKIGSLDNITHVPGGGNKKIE
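Recombinant human tau K18 fragment […] carrying P301L, 15 uM unlabeled plus 0.24 uM Alexa 594-labeled, was fibrillized with 20 uM heparin in 100 mM sodium acetate pH 7 for 6 hr at 37 C; 30 uM ThT fluorescence read after 1 hr.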
TR SRC2 fluor cs: alters Texas Red total fluorescence, flagging assay interference; TRb/SRC2 Texas Red total fluorescence interference; Potency, µM (series often up to 106 µM), without a hit: at the highest dose fluorescence change, negative = quenching; actives 0.29% (n = 280,000); AID 1479; active = well fitted curve in either direction with a large enough effect; inconclusive = small, poorly fitted or top-dose-only effect
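Human TRβ ligand-binding domain (0.6 uM) and Texas Red SRC2 peptide (20 nM) in Tris buffer with 1 uM T3 and 5% DMSO were incubated with pinned compound for 5 hr at ambient temperature. Total fluorescence was computed as S + 2P (555/632 nm).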
Tau fibril FP: blocks human tau fibril formation measured by polarization; P10636; Potency, µM (highest dose often 57.7 µM), for the others: at the highest dose activity, negative = inhibition, usual class: inhibitors; actives 0.39% (n = 280,000); K18 P301L tau heparin fibrillization, Alexa594 FP, 6 h; also: nearly all actives have a fitted effect of over 55% in size
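Human K18 P301L fragment (15 uM unlabeled plus 0.24 uM Alexa 594-labeled) in 100 mM sodium acetate pH 7 with compound, aggregation induced by 20 uM heparin for 6 hr at 37 C. ThT (30 uM) added for 1 hr, then Alexa 594 FP read.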
TRb SRC2 PPI: TRbeta-SRC2 interaction inhibition; P10828; TRbeta-SRC2 peptide binding, fluorescence polarization; receptor liganded with 1 µM T3; Potency, µM (highest dose often 106 µM), for inactives: at the top dose activity change, negative = inhibition, most hits filed as inhibitors; actives 0.065% (n = 280,000); AID 1469;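 also: plate controls were bound peptide for no effect and peptide without receptor for full effect; nearly all actives have a fitted effect of over 50% in size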
Target sequence (P10828 whole entry, looked up): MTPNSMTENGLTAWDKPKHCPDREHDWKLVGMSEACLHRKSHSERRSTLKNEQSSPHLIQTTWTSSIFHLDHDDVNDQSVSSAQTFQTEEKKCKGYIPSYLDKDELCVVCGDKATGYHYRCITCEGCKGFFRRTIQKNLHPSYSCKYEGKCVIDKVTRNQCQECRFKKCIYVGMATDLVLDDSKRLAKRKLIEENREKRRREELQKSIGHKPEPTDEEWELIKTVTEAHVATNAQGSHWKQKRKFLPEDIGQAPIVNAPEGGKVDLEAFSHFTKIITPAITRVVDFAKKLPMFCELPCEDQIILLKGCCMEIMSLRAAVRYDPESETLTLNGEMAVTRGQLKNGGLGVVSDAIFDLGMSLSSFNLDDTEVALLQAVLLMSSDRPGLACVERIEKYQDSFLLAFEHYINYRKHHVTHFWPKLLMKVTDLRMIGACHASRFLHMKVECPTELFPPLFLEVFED
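Read-out is fluorescence polarization (555 nm excitation, 632 nm emission) of a Texas Red SRC2 coactivator peptide; loss of signal reflects blocked binding to human TRb ligand-binding domain in the presence of 1 uM T3.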
JMJD2E inh: blocks human JMJD2E demethylase activity. B2RXH2. JMJD2E catalytic domain, FDH-coupled NADH fluorescence (FDH is formaldehyde dehydrogenase). Potency, µM (series often up to 57.1 µM), for the others: top-dose activity change, negative = inhibition, most hits filed as inhibitors. actives 1.6% (n = 230,000); active = well fitted inhibition curve with a large enough effect, not every such curve was filed as active; inconclusive = small, poorly fitted or top-dose-only effect, or another doubt; inactive = no such curve, though single readings can be large or run the other way;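 also: 0% = wells with enzyme and -100% = buffer wells without enzyme; nearly all actives have a fitted effect of over 50% in size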
* marks the source's active call; other numbers are inactive results; u = inconclusive; x = no result given; [ ] = dose if it differs, or a comment. Unless noted, calls follow the shape of the dose curve; as a rule, active = well fitted curve in the direction sought with a large enough effect; inconclusive = small, poorly fitted or top-dose-only effect, or another doubt; inactive = no such curve, though single readings can be large; an effect the other way counts as inactive or inconclusive. Unless noted, % is scaled to controls: 0 for no effect and ±100 for the full control effect; potency is read from the fitted curve at half-maximal effect.

SMILES	Tau fluor counter	Tau fibril ThT	TR SRC2 fluor cs	Tau fibril FP	TRb SRC2 PPI	JMJD2E inh
COc1ccc(CCNC(=O)c2cc(Nc3ccccc3)nc3ccccc23)cc1OC	u	-9%	0.0008µM*[quencher]	u	-18%	x
CCCCSCCCNC(=O)c1c[nH]c2ccc(S(=O)(=O)Nc3cccc(OC)c3)cc2c1=O	u	5%	-1%	2µM*	1%	x
Cc1noc(/C=C/N(C)C)c1S(=O)(=O)N1CCCC(C(=O)NCc2cccs2)C1 (stereo unspecified)	-21%	u	-6%	6%	5%	-20%
CCn1c2ccc(Cl)cc2c2nc3ccccc3nc21	-23%	16µM*	-3%	-10%	-3%	17%
CC(=O)Nc1ccc(N=NN2CCOCC2)cc1	-27%	10µM*	-1%	-11%	1%	-23%
O=C(/C=C/c1ccco1)c1ccc(NC(=O)C23CC4CC(CC(C4)C2)C3)cc1	-19%	u	0%	-2%	-5%	32µM*
Cc1ccc(N=N/C(=C\O)C(=O)c2ccncc2)cc1	-25%	28µM*	-6%	-3%	-11%	-11%
Clc1cccc(Cl)c1CNc1ccc(N2CCCC2)cc1	u	7.9µM*	23%	u	-18%	13µM*
S=C(Nc1ccc(N2CCOCC2)cc1)Nc1ccc2nc(-c3ccco3)c(-c3ccco3)nc2c1	7.9µM*[quencher]	2.2µM*	-13%	u	-7%	u
NNc1nncc2ccccc12	-12%	u	1%	u	6%	20µM*
COc1ccc(/C=N/c2c(-c3ccc(OC)cc3)nc3n2CCS3)cc1	u	14µM*	-5%	-4%	-1%	-25%
Nc1ccccc1Sc1nc2ccccc2[nH]1	28µM*[quencher]	28µM*	-2%	u	3%	13µM*
COc1nc(N/N=C/c2ccc(-c3ccccc3[N+](=O)[O-])o2)nc(N2CCOCC2)n1	10%	10%	1%	4%	6%	6%
N#C/C(=C\c1ccc(-c2ccc(Cl)c(C(=O)O)c2)o1)c1nc2ccccc2[nH]1	u	u	-18%	-13%	-3%	x
Cc1cccc(NC(=O)CSc2nc3ccc(NC(=O)CSc4nnnn4-c4ccccc4)cc3s2)c1C	u	-13%	2%	-3%	1%	1%
O=C(COC(=O)COc1ccc2ccccc2c1)NCC(F)(F)F	-5%	-7%	2%	1%	-5%	2%
CC(/C=C1\SC(=S)N(NC(=O)c2ccc(C)cc2)C1=O)=C\c1ccccc1	-28%	u	2%	3%	7%	2%
CCOC(=O)N1C/C(=C\c2ccccc2)C(=O)/C(=C/c2ccccc2)C1	-10%	14µM*	0%	u	1%	14%
NS(=O)(=O)c1ccc2c(c1)C1C=CCC1C(C1CC=CCC1)N2 (stereo unspecified)	28µM*[quencher]	35µM*	4%	u	-1%	u
O=C1c2cccc([N+](=O)[O-])c2C(=O)N1CCO	-5%	-5%	-1%	-3%	-6%	4%
CC(=O)Nc1ccc(N2C(C(C)=O)=NN(c3ccc(Cl)cc3)C2c2sccc2C)cc1 (stereo unspecified)	28µM*[quencher]	u	-1%	-15%	10%	u
CCOc1ccc(C2c3c(oc4ccc(C)cc4c3=O)C(=O)N2CCCN(C)C)cc1 (stereo unspecified)	2%	0%	3%	6%	0%	x
Cc1ccc(Cl)cc1NC(=O)CN1C(=O)C(C)(C)c2cc(S(=O)(=O)N3CCCCC3)ccc21	u	-7%	0.0045µM*[quencher]	-12%	-20%	x
Cc1ccc(-c2cc(-c3c(C)nn(C)c(=O)c3N)[nH]n2)cc1	-12%	u	0%	5%	7%	3%
COc1ccc(OC)c(/C=N/NC(=O)c2cc[n+](CC(=O)c3ccccc3)cc2)c1	u	11µM*	0%	-7%	-6%	-21%
SMILES	Tau fluor counter	Tau fibril ThT	TR SRC2 fluor cs	Tau fibril FP	TRb SRC2 PPI	JMJD2E inh
CC1=NN(c2ccc(C)cc2)C(=O)/C1=C\C=C\c1ccccc1	7.9µM*[quencher]	7.1µM*	0%	u	-9%	-10%
CCc1ccccc1NC(=O)Nc1cc(C(=O)NCc2cccc(F)c2)ccc1N1CCCC1	-13%	-6%	-1%	7%	7%	x
O=C(NCCc1csc(-c2ccccc2)n1)c1c(F)cccc1Cl	-5%	-3%	-1%	0%	4%	2%
O=C(/C(=C/c1ccc(Cl)cc1)c1nc2ccccc2[nH]1)c1ccccc1	-22%	40µM*	-1%	u	-10%	2%
O=C1c2sc3nc4n(c(=O)c3c2CCC1Br)CCCCC4 (stereo unspecified)	u	u	-2%	u	-13%	18µM*
Fc1ccc(-c2nc(-c3cccs3)c(-c3cccs3)[nH]2)cc1	u	-7%	-2%	11%	-4%	x
O=C(O)c1cccnc1Cl	-2%	-2%	0%	-2%	5%	0%
COc1ccc2nc(SCC(=O)N3CCNC3=O)[nH]c2c1	-9%	-11%	-5%	-2%	-5%	1%
COCCCNC(=O)c1ccc2c(c1)NC(=O)C(C(C)C)N2 (stereo unspecified)	-8%	-6%	-18%	-7%	6%	x
CCOC(=O)CSc1nnc2cc(C)c3ccccc3n12	-1%	-3%	2%	4%	0%	-25%
Cc1ccc(C2(c3ccc(C)cc3)CC2C(=O)Nc2ccc([N+](=O)[O-])cc2O)cc1 (stereo unspecified)	10µM*[quencher]	-14%	-2%	u	-3%	-11%
O=C1NC(c2ccccc2)=C(c2ccc3ccccc3n2)C(c2ccncc2)N1 (stereo unspecified)	u	11µM*	-3%	-16%	2%	5%
O=C(O)c1ccc(NC2=C(Cl)C(=O)c3ccccc3C2=O)cc1	1.8µM*[quencher]	1.4µM*	-5%	3.5µM*	7%	-14%
COc1cccc(/C=C/c2nc(C#N)c(NCCc3ccc(OC)c(OC)c3)o2)c1	13µM*[quencher]	u	-5%	u	3%	x
COc1cc(/C=C2/C(=O)NN(c3cccc(C)c3)C2=O)cc([N+](=O)[O-])c1O	-18%	14µM*	-9%	0%	-3%	u
O=[N+]([O-])c1c(NCCCO)cc(Sc2nc3ccccc3s2)c2nonc12	u	2.2µM*	-10%	-21%	-5%	-2%
COc1ccccc1Nc1nc(-c2cccc(N3C(=O)c4ccccc4C3=O)c2)cs1	u	u	-17%	7%	8%	3%

Bioassay records (PubChem BioAssay)
